# A selection: hits, their analogues and other compounds. The true share with any hit is near 2.9%.
# PLCb3 inh: blocks human PLC-beta3 enzyme activity. Q01970. Purified PLC-beta3, fluorogenic substrate, fluorescence. inhibition, % at 12.2 µM. hit rate 0.18% among 370,000. AID 720704; in the data active means inhibition above about 11%
# ADAM17 inh: inhibits human ADAM17; P78536; recombinant ADAM17, EDANS/DABCYL FRET peptide cleavage; inhibition, % at 6.95 µM; hit rate 0.83% among 370,000; AID 720648;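 active means inhibition above the mean of compounds lying between control limits plus 3 SD, set per campaign, cut at about 8.5% in these data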
# Target sequence (P78536 215-824 limits assumed): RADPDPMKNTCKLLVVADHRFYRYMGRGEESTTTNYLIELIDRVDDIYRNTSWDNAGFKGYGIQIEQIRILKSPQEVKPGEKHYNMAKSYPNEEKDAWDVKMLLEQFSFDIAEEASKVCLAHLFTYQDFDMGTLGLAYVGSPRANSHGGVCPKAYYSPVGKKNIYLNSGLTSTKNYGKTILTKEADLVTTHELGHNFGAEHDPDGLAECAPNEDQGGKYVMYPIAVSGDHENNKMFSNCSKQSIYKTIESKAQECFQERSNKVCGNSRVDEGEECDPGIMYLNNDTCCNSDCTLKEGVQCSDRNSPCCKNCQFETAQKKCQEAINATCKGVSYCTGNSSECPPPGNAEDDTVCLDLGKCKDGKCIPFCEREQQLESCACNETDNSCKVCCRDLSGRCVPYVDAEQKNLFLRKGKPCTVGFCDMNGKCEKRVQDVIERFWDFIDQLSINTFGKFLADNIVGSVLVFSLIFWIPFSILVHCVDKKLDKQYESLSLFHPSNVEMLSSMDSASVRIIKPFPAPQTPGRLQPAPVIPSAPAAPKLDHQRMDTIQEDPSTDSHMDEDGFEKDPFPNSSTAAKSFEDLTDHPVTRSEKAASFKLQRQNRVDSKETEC
# PLC-gamma1 inh: PLC-gamma1 (human) inhibition, primary screen | purified PLC-gamma1, fluorogenic substrate, fluorescence | inhibition, % at 12.2 µM | hit rate 0.84% among 370,000 | P19174; in the data active means inhibition above about 9.5%
# KLK7 zymogen act: activates the human kallikrein-7 zymogen | activation, % at 7 µM | purified proKLK7, EDANS-DABCYL substrate fluorescence; 100% is mature enzyme control, 0% vehicle | P49862 | hit rate 0.9% among 370,000;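 active means activation above the mean of all tested compounds plus 3 SD, computed per campaign excluding outliers beyond control limits, cut at about 13% in these data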
# ADAM10 inh: ADAM10 inhibition, QFRET primary screen; O14672; recombinant ADAM10, EDANS/DABCYL FRET peptide cleavage, 3 h; inhibition, % at 7 µM; hit rate 0.62% among 370,000; AID 720582;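 active means inhibition above a per-campaign cutoff equal to the mean of compounds falling between control-based bounds plus 3 SD, cut at about 20% in these data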
# proKLK7 act conf: confirmation of human kallikrein-7 zymogen activators; shares compounds with KLK7 zymogen act; purified proKLK7, EDANS-DABCYL substrate fluorescence; scaled: vehicle 0, mature enzyme 100; activation, % at 7 µM; hit rate 68% among 3,200;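 active means activation, as change over the incubation, above the mean of all tested compounds plus 3 SD, cut at about 13% in these data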
# EDANS interfere: fluorescence interference counter-screen for KLK7 activators. shares compounds with KLK7 zymogen act. EDANS-DABCYL substrate fluorescence interference, no enzyme, 4 h; solvent 0%, active enzyme control 100%. activation, % at 7 µM. hit rate 80% among 3,200. AID 686952;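 active means activation above the all-compound mean plus 3 SD, ignoring values outside control-based bounds, cut at about 4.8% in these data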;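 further: value is the 4 h activation minus the activation read at time zero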
# K7 EDANS ctr: EDANS fluorescence interference in dose response, no enzyme; EC50, µM; AID 720493; hit rate 20% among 250; EDANS-DABCYL peptide fluorescence interference; shares compounds with KLK7 zymogen act;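 active means compounds that raise the fluorescence signal in this interference counterscreen, with EC50 at or below 10 µM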;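 further: intact quenched peptide substrate alone read at 355 nm excitation and 520 nm emission; signal is fluorescence gain from T0 to T4 after four hours at room temperature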
# Hits are given with their value; 0 = inactive; - = no result shown.
SMILES,PLCb3 inh,ADAM17 inh,PLC-gamma1 inh,KLK7 zymogen act,ADAM10 inh,proKLK7 act conf,EDANS interfere,others
CCOc1cc(C2C(C#N)=C(N)OC3=C2C(=O)CC(C)(C)C3)cc([N+](=O)[O-])c1O (stereo not given),0,0,0,0,0,-,-,
Cc1cc(NCCCCO)n2c(nc3ccccc32)c1C#N,0,0,0,42.7,0,46.9,37.4,K7 EDANS ctr=0
N#CCn1cc(/C=N/NC(=O)c2cc3c(ccc4ccccc43)o2)c2ccccc21,0,0,0,35,0,0,0,
C#CCOc1ccc(C2C3=C(CC(C)(C)CC3=O)N(CC(=O)O)C3=C2C(=O)CC(C)(C)C3)cc1,0,0,0,30.4,0,68.1,79.7,
CCC(CC)C(=O)Nc1ccc(-c2cn3cccnc3n2)cc1,0,0,0,61.5,0,66.0,64.2,
CN(C)CCCNC(=O)C[C@H]1C[C@H](C(=O)N2CCCCC2)[C@@]2(CCc3ccccc3)c3[nH]c4cc(-c5ccco5)ccc4c3CCN2C1=O,0,0,0,45.9,0,40.7,51.6,
COc1ccc2cc(-c3ccccc3)c(=O)oc2c1,0,0,0,23.2,0,81.6,74.0,
COc1cccc(Oc2coc3c(CN4CCOCC4)c(O)ccc3c2=O)c1,0,0,0,181,0,64,61,
CCOC(=O)[C@@H]1[C@H]2COc3ccc(Br)cc3[C@@H]2N2C(=O)N(c3ccc(C)cc3)C(=O)[C@]12C,0,0,0,0,0,-,-,
O=C(OCc1cn(Cc2ccc(F)cc2)nn1)N1CCOCC1,0,0,0,0,0,-,-,
CC1(C)Cc2c(sc(NC(=O)c3ccc(C(=O)c4ccccc4)cc3)c2C#N)C(C)(C)N1,0,0,0,15,0,0,15,
O=C(c1cccc(C(=O)N2CCN(c3ccccc3F)CC2)c1)N1CCN(c2ccccc2F)CC1,0,0,0,0,0,-,-,
C[C@@H](NC(=O)C(=O)c1c[nH]c2ccccc12)c1ccccc1,0,0,0,0,0,-,-,
COCCn1c(C)cc(/C=C2/SC(=O)N(CC(=O)N3CCCC3)C2=O)c1C,0,0,0,0,0,-,-,
COc1ccc(CNc2nc3ccccc3n2C)c(O)c1,0,0,0,0,0,-,-,
COc1cccc2[nH]c3c(=O)[nH]cnc3c12,0,0,0,12.6,0,0,14.1,
CCN(CC)CCNc1cc(C)c(C#N)c2nc3ccccc3n12,0,0,0,131.7,0,0,5.4,
COc1ccc(/C=N/NC(=O)c2cc3c(ccc4ccccc43)o2)cc1OC,0,0,0,43,0,58,4.5,K7 EDANS ctr=0
COc1cc(C2Nc3ccccc3C(=O)N2c2ccccc2OC)ccc1O (stereo not given),0,0,0,13.5,0,14.8,17.2,
COc1cc2[nH]c3c(=O)n(CCN(C(C)C)C(C)C)cnc3c2cc1OC,0,0,0,0,0,-,-,
CCOC(=O)CNc1c(-c2ccc(OC)cc2)nc2ccc(Cl)cn12,0,0,0,0,0,-,-,
Cc1cc(C)c(C(=O)N2CCCC(CNS(=O)(=O)N(C)C)C2)o1 (stereo not given),0,0,0,0,0,-,-,
COc1cc2c(cc1OC)C1CCN3C(=O)CCC3N1CC2 (stereo not given),0,0,0,20,0,24,19,K7 EDANS ctr=0
Nc1nc2nc(-c3ccc(F)cc3)cc(C(F)(F)F)n2n1,0,0,0,24,0,17,16,
CC1(c2nnnn2-c2ccc3ccccc3c2)CSCC(=O)N1C1CC1 (stereo not given),0,0,0,0,0,-,-,
SMILES,PLCb3 inh,ADAM17 inh,PLC-gamma1 inh,KLK7 zymogen act,ADAM10 inh,proKLK7 act conf,EDANS interfere,others
O=C1Nc2ccc(S(=O)(=O)N(CCO)CCO)c3cccc1c23,0,0,0,45,0,42,50,
COc1ccc(OC)c(/C=C/C(=O)N2C(=O)c3cccc(N)c3C2=O)c1,0,0,0,44,0,654,689,
N=C1/C(=C\c2coc3ccccc3c2=O)C(=O)N=C2SC(c3ccncc3)=NN12,0,0,0,42.9,0,46.9,38.5,K7 EDANS ctr=0
COc1ccccc1-c1c(C(F)(F)F)oc2c(CN(C)C)c(O)ccc2c1=O,0,0,0,0,0,-,-,
O=S(=O)(c1ccccc1Br)N(Cc1cn(Cc2ccccc2)nn1)C1CC1,0,0,0,0,0,-,-,
CSC1=NSC2=NC(=O)/C(=C\c3coc4ccccc4c3=O)C(=N)N12,0,0,0,0,0,-,-,
CCOc1c2ccoc2nc2c(OC)c(OC)ccc12,0,0,0,13,0,0,14,
CN(C(=O)c1ccc(NC(=O)Cc2ccc([N+](=O)[O-])cc2)cc1)C1CC1,0,0,0,0,0,-,-,
Cc1c(O)ccc2c(CN3CCN(CCO)CC3)cc(=O)oc12,0,0,0,66.2,0,68.1,69.4,
C[C@]12c3[nH]c4cc(-c5ccco5)ccc4c3CCN1C(=O)[C@@H](CC(=O)NCCCn1ccnc1)C[C@@H]2C(=O)N1CCCCC1,0,0,0,105.0,0,39.7,61.2,
COC(=O)[C@]12C[C@H](CC(=O)N3CCSCC3)C(=O)N(Cc3ccc4c(c3)OCO4)C1=C[C@H](C(C)C)O[C@@H]2C1CC1,0,0,0,0,0,-,-,
CCc1c(C)c2cc(Cl)c(O)c(CN3CCCC3)c2oc1=O,0,0,0,37,0,68,69,
Cc1ccccc1-c1cc2nc(NCc3ccccc3F)n(C)c(=O)c2s1,0,0,0,0,0,-,-,
CCCCNS(=O)(=O)c1cccc(NC(=O)[C@@H]2O[C@H](CO)[C@H](O)[C@H](O)[C@H]2O)c1,0,0,0,0,0,-,-,
Nc1c(-c2ccccc2)c(CSc2nc3ccccc3[nH]2)nn1-c1cccc(Cl)c1,0,0,0,0,0,-,-,
COc1cc(OC)c(-c2nc3ccccc3s2)cc1OC,0,0,0,0,0,-,-,
COc1ccc(C2C3=C(CC(C)(C)CC3=O)N(C)C3=C2C(=O)CC(C)(C)C3)cc1,0,0,0,35.4,0,16.5,24.9,
O=C(NNC(=O)c1ccc2c(=O)n3c(nc2c1)CCC3)c1ccc(Cl)cc1,0,0,0,0,0,-,-,
Cc1coc2c1c(C)cc1oc(=O)c(CC(=O)NCCCCCC(=O)O)c(C)c12,0,0,0,18.4,0,34.2,28.5,K7 EDANS ctr=0
Cc1ccc(NC(=O)COC(=O)Cn2cnc3ccccc32)c(C)c1,0,0,0,0,0,-,-,
CC(C)N(C)c1ncnc2c1ncn2[C@H]1CN(Cc2ccc3c(c2)OCO3)C[C@@H](CO)O1,0,0,0,0,0,-,-,

# From PubChem
